Assay [1] deals with Cytochrome P450 3A4 (Homo sapiens) (UniProt P08684). Kind of assay: qHTS Assay for Inhibitors and Substrates of Cytochrome P450 3A4 (AID 884). Further: on the % scale 0 is the no-effect control and ±100 the full control effect; nearly all actives have a fitted effect of over 50% in size. In outline: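 Luminescent readout of luciferin produced by CYP3A4 (20 nM) dealkylation of Luciferin-PPXE, 25 uM (its KM). NADPH-driven reaction ran 60 min at RT after 10 min compound preincubation; data scaled to 57 uM ketoconazole as 100% inhibition.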
Chain of Cytochrome P450 3A4 (Homo sapiens) (P08684 whole entry, looked up): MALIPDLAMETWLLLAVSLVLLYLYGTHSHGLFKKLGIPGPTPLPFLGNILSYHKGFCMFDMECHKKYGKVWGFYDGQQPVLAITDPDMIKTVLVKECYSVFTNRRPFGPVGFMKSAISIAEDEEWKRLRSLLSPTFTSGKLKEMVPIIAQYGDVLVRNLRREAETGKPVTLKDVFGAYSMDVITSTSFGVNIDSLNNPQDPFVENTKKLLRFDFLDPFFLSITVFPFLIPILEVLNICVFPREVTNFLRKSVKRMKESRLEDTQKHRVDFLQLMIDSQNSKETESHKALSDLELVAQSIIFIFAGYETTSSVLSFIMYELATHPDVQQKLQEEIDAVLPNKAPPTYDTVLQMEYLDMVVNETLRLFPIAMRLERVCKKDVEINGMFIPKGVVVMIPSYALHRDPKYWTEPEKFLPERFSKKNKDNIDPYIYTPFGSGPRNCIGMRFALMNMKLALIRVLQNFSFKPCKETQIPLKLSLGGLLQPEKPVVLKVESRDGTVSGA
A general note: In qHTS, concentration-response curves come from the screen itself.

Assay [2] in a line: Confirmation and Secondary Assay for Modulators of Hemoglobin Beta Chain Splicing at IVS2 654 locus (AID 910).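 Further: per-well total GFP intensity by laser scanning cytometry after 2-day treatment; % of control where 0% means no effect.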 In outline: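 HeLa cells stably carrying EGFP interrupted by mutant beta-globin IVS2-654 intron (CMV-driven) were treated with compound for 2 days at 37C; corrected splicing was scored as total peak GFP intensity per well (488 nm excitation, 500-520 nm emission).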
Assay [3] in a line: Confirmation and Secondary Assay for Modulators of Hemoglobin Beta Chain Splicing at IVS2 705 locus (AID 930).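 Further: HeLa cells stably expressing the EGFP-705 splicing reporter; GFP fluorescence per well restored by corrected splicing of the IVS2-705 intron in EGFP; % of control where 0% means no effect.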 In outline:
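Splice-correction reporter: EGFP cDNA split by beta-globin intron 2 bearing the 705 mutation, stably in HeLa. Compound incubation 2 days, 37C; fluorescent objects 5-250 µm summed per well.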

A short description of assay [4]: qHTS Assay for Lipid Storage Modulators (AID 1519; calls by dose curve; on activity change, negative = inhibition: on the % scale 0 is the no-effect control and ±100 the full control effect). The following applies: Drosophila S3 cells, BODIPY lipid droplet/cell ratio, laser cytometry, cells loaded with oleic acid; for activity change, negative = inhibition: at 57.5 µM (top of the series). In outline: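 Cells seeded at 5,000 per well were treated with compounds over a concentration series and loaded with oleic acid (400 uM, as added). Lipid droplet fluorescence (488 nm excitation, 500-530 nm channel) was read by laser-scanning cytometry and normalized to 20 uM Triacsin C.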

Assay [5] deals with Ubiquitin carboxyl-terminal hydrolase 1 (Homo sapiens) (UniProt O94782). Kind of assay: Inhibitors of USP1/UAF1: Pilot qHTS (AID 504865).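 Further: rhodamine fluorescence freed from ubiquitin-rhodamine substrate followed over time; top concentration of the series differs between compounds; on the % scale 0 is the no-effect control and ±100 the full control effect; nearly all actives have a fitted effect of over 35% in size.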 In outline: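 Enzyme-free wells gave the negative control, while test wells held 1nM USP1/UAF1 preincubated with compound for 15 min at room temperature. Ub-Rho at 150nM final started the reaction, and fluorescence at 480/540 nm was recorded kinetically.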
Chain of Ubiquitin carboxyl-terminal hydrolase 1 (Homo sapiens) (O94782 whole entry, looked up): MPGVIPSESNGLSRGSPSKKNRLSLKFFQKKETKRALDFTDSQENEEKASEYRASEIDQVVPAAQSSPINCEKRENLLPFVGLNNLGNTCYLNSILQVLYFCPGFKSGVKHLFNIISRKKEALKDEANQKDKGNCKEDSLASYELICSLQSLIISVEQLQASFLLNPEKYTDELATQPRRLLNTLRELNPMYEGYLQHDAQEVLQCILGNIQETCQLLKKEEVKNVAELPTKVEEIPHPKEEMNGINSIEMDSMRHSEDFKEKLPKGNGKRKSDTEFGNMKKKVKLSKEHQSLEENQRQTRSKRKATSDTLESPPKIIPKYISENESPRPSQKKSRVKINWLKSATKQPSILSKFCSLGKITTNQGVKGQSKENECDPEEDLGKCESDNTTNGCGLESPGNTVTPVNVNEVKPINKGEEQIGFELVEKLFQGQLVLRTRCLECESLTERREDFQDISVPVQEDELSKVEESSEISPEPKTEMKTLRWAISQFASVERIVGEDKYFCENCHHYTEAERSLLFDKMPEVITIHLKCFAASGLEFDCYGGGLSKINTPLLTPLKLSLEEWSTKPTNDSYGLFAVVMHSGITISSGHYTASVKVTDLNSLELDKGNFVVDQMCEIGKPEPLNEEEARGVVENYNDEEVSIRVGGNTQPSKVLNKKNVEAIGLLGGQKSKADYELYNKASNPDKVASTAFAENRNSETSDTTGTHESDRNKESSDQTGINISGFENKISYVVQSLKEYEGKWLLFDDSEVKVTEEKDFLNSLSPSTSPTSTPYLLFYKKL

Where [6] appears, read: measured here: cell count channel max response.
Setting [7] is: measured here: lipid channel max response.

Counter-ions that a name gives are not always drawn. Inconclusive results are not listed. Calls of active or inactive are those of the source. Unless noted, the call rests on the fitted dose curve; in most records, active means well fitted curve in the direction sought with a large enough effect; inconclusive means small, poorly fitted or top-dose-only effect, or another doubt; inactive means no such curve, though single readings can be large; an effect the other way counts as inactive or inconclusive. Peptide text beside a SMILES is read from it. * marks the point of attachment. Tfa = O=C(C(F)(F)F)*

Consider `CCCC1CC(C(=O)N[C@H](C(C)O)C2OC(SC)[C@@H](O)C(O)C2O)N(C)C1` (some centres not stated), for which the Potency result in assay [1], in assay [2], in assay [3] and in assay [5] was “inactive” throughout. In addition, the activity change, negative = inhibition in assay [4] is 12.2% (inactive). Besides, the max response worked out at 19.1% in assay [4] (setting [6]) and 38.8% in assay [4] (setting [7]).
In the case of `CC(=O)OC1CCC2(C)C3CC(=O)C4(C)C(CC5OC6(CCC(C)CO6)C(C)C54)C3CC[C@H]2C1` (some centres not stated), the Potency entry in assay [1], in assay [2], in assay [3] and in assay [5] was “inactive” throughout. Further, the activity change, negative = inhibition in assay [4] is 5.04% (inactive). The max response in assay [4] (setting [6]) came out at 11.2%; in assay [4] (setting [7]) it was 17.7%.
`CC(CCC(=O)O)C1CCC2C3CC[C@@H]4CCCC[C@@]4(C)C3CC[C@@]12C` (some centres not stated): the Potency entry in assay [1], in assay [2], in assay [3] and in assay [5] was “inactive” throughout. For the same compound, the activity change, negative = inhibition in assay [4] is 2.19% (inactive). The max response is 13.8% in assay [4] (setting [6]) and 19% in assay [4] (setting [7]).
Regarding `COc1cc(/C=C/C(=O)O)cc(OC)c1OC`, the Potency entry in assay [1], in assay [2], in assay [3] and in assay [5] was “inactive” in each case. The activity change, negative = inhibition in assay [4] is 3.87% (inactive). Moreover, the max response in assay [4] (setting [6]) was determined as 9.64%; in assay [4] (setting [7]) it was 14.9%.
For the compound `CC(=O)/C(=C\c1ccccc1)CC(=O)O`, the Potency result in assay [1], in assay [2], in assay [3] and in assay [5] was “inactive” in each case. Also, the activity change, negative = inhibition in assay [4] was 9.42% (inactive). The max response in assay [4] (setting [6]) was 12.7%; in assay [4] (setting [7]), 23.6%.
As for `CC(C)C(NC(=O)C(Cc1ccc(O)cc1)NC(=O)C(NC(=O)C(F)(F)F)C(C)C)C(=O)O` (stereo not drawn) (Tfa-Val-Tyr-Val-OH; configuration not given here), the Potency result in assay [1], in assay [2], in assay [3] and in assay [5] was “inactive” each time. In addition, in assay [4], the activity change, negative = inhibition was 4.31% (inactive). For the same compound, the results for the max response in assay [4] (setting [6]) and in assay [4] (setting [7]) were 0.432% and 4.35%, respectively.
Take `COc1ccc2c(=O)c(CC(=O)O)coc2c1`: the Potency entry in assay [1], in assay [2], in assay [3] and in assay [5] was “inactive” throughout. In assay [4], the activity change, negative = inhibition is 4.63% (inactive). For the same compound, the max response in assay [4] (setting [6]) stood at 9.56%; in assay [4] (setting [7]), 14.8%.
As for `CC1C(=O)CCC2[C@]1(C)CCC1[C@]2(C)CC[C@@]2(C)C3CC(C)(C)CC[C@]3(C)CC[C@@]12C` (some centres not stated), the Potency result in assay [1], in assay [2], in assay [3] and in assay [5] was “inactive” in each case. For the same compound, the activity change, negative = inhibition in assay [4] was 2.51% (inactive). Also, the max response was 9.14% in assay [4] (setting [6]) and 14.3% in assay [4] (setting [7]).
For the compound `CC1CCC2(OC1)OC1CC3C4CCC5CC(O)CCC5(C)C4=CCC3(C)C1C2C` (configuration not stated), the Potency result in assay [1], in assay [2], in assay [3] and in assay [5] was “inactive” throughout. Besides, the activity change, negative = inhibition in assay [4] is -0.725% (inactive). The max response in assay [4] (setting [6]) came out at 2.89%; in assay [4] (setting [7]), 3.25%.
For the compound `CC1(O)CC2C(CC1O)C2(C)C` (configuration not stated), the Potency result in assay [1], in assay [2], in assay [3] and in assay [5] was “inactive” in each case. Further, in assay [4], the activity change, negative = inhibition is 2.85% (inactive). The max response is -5.99% in assay [4] (setting [6]) and -2.1% in assay [4] (setting [7]).
Turning to `CS(=O)(=O)CCCCN=C=S`, the Potency result in assay [1], in assay [2], in assay [3] and in assay [5] was “inactive” in each case. Moreover, in assay [4], the activity change, negative = inhibition was -15.3% (inactive). Besides, the max response in assay [4] (setting [6]) is -1.15%; in assay [4] (setting [7]), -18%.
`CC1(C)C2CC[C@@]1(C)C(=O)C2`: the Potency result in assay [1], in assay [2], in assay [3] and in assay [5] was “inactive” throughout. Further, in assay [4], the activity change, negative = inhibition was 3.53% (inactive). In addition, the results for the max response in assay [4] (setting [6]) and in assay [4] (setting [7]) were 13.5% and 19.8%, respectively.
As to `O=C(O)C1(O)CC(O)C(O)C(O)C1` (configuration not stated), the Potency entry in assay [1], in assay [2], in assay [3] and in assay [5] was “inactive” each time. In addition, the activity change, negative = inhibition in assay [4] was 2.66% (inactive). The max response is 9.62% in assay [4] (setting [6]) and 14.4% in assay [4] (setting [7]).
Turning to `CCNC(=O)CCC(N)C(=O)O` (configuration not stated), the Potency entry in assay [1], in assay [2], in assay [3] and in assay [5] was “inactive” each time. The activity change, negative = inhibition in assay [4] is 2.77% (inactive). Further, the max response worked out at 9.46% in assay [4] (setting [6]) and 16.9% in assay [4] (setting [7]).
As for `CC1CC[C@@]2(OC1)OC1CC3C4CC[C@@H]5CC(O)CC[C@@]5(C)C4CC[C@]3(C)C1C2C` (some centres not stated), the Potency result in assay [1], in assay [2], in assay [3] and in assay [5] was “inactive” each time. Moreover, the activity change, negative = inhibition in assay [4] was 4.69% (inactive). Further, the max response amounted to 11.7% in assay [4] (setting [6]) and 17.1% in assay [4] (setting [7]).
For `C/C1=C/CC(C)(C)/C=C/C/C(C)=C/CC1`, the Potency result in assay [1], in assay [3] and in assay [5] was “inactive” in each case. The activity change, negative = inhibition in assay [4] was 0.556% (inactive). Moreover, the max response is 16.1% in assay [4] (setting [6]) and 16.9% in assay [4] (setting [7]).
Turning to `O=c1[nH]c(=O)n(C2CC(O)C(CO)O2)cc1C(F)(F)F` (configuration not stated), the Potency result in assay [1], in assay [2], in assay [3] and in assay [5] was “inactive” throughout. The activity change, negative = inhibition in assay [4] is 3.87% (inactive). The max response in assay [4] (setting [6]) was -2.79%; in assay [4] (setting [7]), 3.03%.
Consider `COC(=O)C1=CO[C@@H](O[C@H]2OC(CO)C(O)C(O)C2O)C2C1CC(O)C2C` (some centres not stated), for which the Potency result in assay [1], in assay [2], in assay [3] and in assay [5] was “inactive” each time. Also, in assay [4], the activity change, negative = inhibition is 6.73% (inactive). Also, the figures for the max response in assay [4] (setting [6]) and in assay [4] (setting [7]) were 11.3% and 19.4%, respectively.
Consider `C=CCSCC(N)C(=O)O` (configuration not stated), for which the Potency entry in assay [1], in assay [2], in assay [3] and in assay [5] was “inactive” in each case. Besides, in assay [4], the activity change, negative = inhibition is 7.56% (inactive). Further, the max response in assay [4] (setting [6]) is 17.4%; in assay [4] (setting [7]), 25.7%.
As for `CC1(C)CC[C@]2(C)CC[C@@]3(C)C(=CCC4[C@@]5(C)CCC(O)C(C)(C)C5CC[C@@]43C)C2C1` (some centres not stated), the Potency entry in assay [1], in assay [3] and in assay [5] was “inactive” throughout. Also, in assay [4], the activity change, negative = inhibition was 3.54% (inactive). For the same compound, the max response in assay [4] (setting [6]) was found to be 18%; in assay [4] (setting [7]), 24.3%.
For `CC(=O)NC(CC(=O)O)C(=O)O` (configuration not stated), the Potency result in assay [1], in assay [2], in assay [3] and in assay [5] was “inactive” in each case. In assay [4], the activity change, negative = inhibition was 2.97% (inactive). Further, the max response in assay [4] (setting [6]) is 13.4%; in assay [4] (setting [7]), 18%.
On to `CO[C@]1(NC(=O)C(C(=O)O)c2ccc(O)cc2)C(=O)N2C(C(=O)O)=C(CSc3nnnn3C)COC21` (some centres not stated), for which the Potency result in assay [1], in assay [2], in assay [3] and in assay [5] was “inactive” in each case. Besides, the activity change, negative = inhibition in assay [4] is 9.58% (inactive). Besides, the max response in assay [4] (setting [6]) amounted to 18.1%; in assay [4] (setting [7]), 35.5%.
